Calls of active or inactive are those of the source. Unless noted, how the calls were made is not given here.
What was measured:
[1] = HepG2 liver cancer cell viability effects, profiling panel, resazurin fluorescence, 24 h, PK04 Diversity Set (AID 1172); settings: higher = more signal
[2] = basal S. cerevisiae growth modulation, no modifier, primary screen, OD600, strain BY4716, 24 h, basal condition (AID 1173); settings: OD600, 24 h, higher = more signal, called active from +8 up or from −8 down
[3] = MM1S myeloma cell viability, profiling panel, resazurin fluorescence, basal, 24 h, PK04 Diversity Set (AID 1174); settings: higher = more signal, called active from +8 up or from −8 down;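 further: MM1S multiple myeloma cell line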
[4] = biological target: Dihydroorotate dehydrogenase (quinone), mitochondrial (Plasmodium falciparum (isolate 3D7)) (UniProt Q08210); experiment: PfDHODH enzyme inhibitors, primary screen, biochemical, C-terminal His tag, absorbance 600 nm (AID 1175); settings: DCIP absorbance 600 nm, higher = more signal, called active from +8 up or from −8 down;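 further: recombinant parasite enzyme with a five histidine tag at its C terminus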
[5] = P. aeruginosa biofilm formation inhibitors, primary screen, strain PAO1, LB-PBS medium, absorbance 600 nm (AID 1176); settings: P. aeruginosa PAO1 growth/biofilm, A600, 12 h; higher = more signal
[6] = S. cerevisiae RM11-1a growth modifiers, primary screen, strain RM11-1a, OD600, basal, 24 h (AID 1177); settings: OD600, 24 h, higher = more signal, called active from +8 up or from −8 down;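 further: cultures grown under basal conditions with no added stressor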
[7] = E. coli acrAB mutant growth effects, primary screen, E. coli filamentation inducers, strain DRC39, OD650, 24 h (AID 1178); settings: higher = more signal, called active from +8 up or from −8 down;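 further: growth measured as culture turbidity by optical density at 650 nm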
[8] = E. coli acrAB mutant growth effects, primary screen, E. coli filamentation inducers, strain DRC39, OD650, 48 h (AID 1179);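 further: screen aims at cell division blockers that make cells filament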; settings: E. coli DRC39 delta-acrAB growth, higher = more signal, called active from +8 up or from −8 down
[9] = RPMI8226 myeloma cell viability, profiling panel, resazurin fluorescence, basal, 24 h, PK04 Diversity Set (AID 1180); settings: higher = more signal;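 further: RPMI8826 multiple myeloma cell line at 5000 cells per well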
[10] = biological target: E3 ubiquitin-protein ligase XIAP (Homo sapiens) (UniProt P98170); experiment: XIAP binders, primary screen, biophysical, small-molecule microarray, fluorescence 635 nm (AID 1181); settings: small-molecule microarray binding, higher = more signal;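 further: score merges 667 nm emission and signal to noise over triplicate slides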
[11] = test system: XIP peptide (Xip251-270) binding; experiment: small-molecule binders of XIP peptide, primary screen, biochemical, small-molecule microarray, fluorescence 635/667 nm, 0.1 µg/mL protein (AID 1182); settings: fluorescent protein binding, 635 nm, higher = more signal, called active from +8 up or from −8 down
[12] = test system: XIP peptide (Xip251-270); experiment: small-molecule binders of XIP peptide, primary screen, biochemical, small-molecule microarray, fluorescence 635/667 nm, 0.5 µg/mL protein (AID 1183); settings: small-molecule microarray binding, fluorescence 635 nm; higher = more signal
[13] = Plasmodium falciparum growth inhibition, primary screen, strain 3D7, DAPI fluorescence, 100 nL (AID 1184);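 further: parasites grown inside human red blood cells in medium with human serum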; settings: P. falciparum 3D7 growth, 3 d, higher = more signal
[14] = biological target: Homeobox protein Hox-A13 (Mus musculus) (UniProt Q62424); experiment: inhibitors of HoxA13-DNA binding, primary screen, biochemical, fluorescence polarization, labeled oligonucleotide (AID 1185); settings: 15 min, higher = more signal, called active from +8 up or from −8 down
[15] = inhibitors of hydroxyurea-induced Chk1 phosphorylation, primary screen, imaging, HeLa, phospho-Chk1 antibody, percent positive cells (AID 1186); settings: hydroxyurea-induced phospho-Chk1 immunofluorescence imaging, higher = more signal
[16] = inhibitors of hydroxyurea-induced Chk1 phosphorylation, primary screen, imaging, HeLa, phospho-Chk1 nuclear intensity (AID 1187); settings: hydroxyurea-induced phospho-Chk1 immunofluorescence imaging, higher = more signal

Sequence of Dihydroorotate dehydrogenase (quinone), mitochondrial (Plasmodium falciparum (isolate 3D7)) (Q08210 whole entry, looked up): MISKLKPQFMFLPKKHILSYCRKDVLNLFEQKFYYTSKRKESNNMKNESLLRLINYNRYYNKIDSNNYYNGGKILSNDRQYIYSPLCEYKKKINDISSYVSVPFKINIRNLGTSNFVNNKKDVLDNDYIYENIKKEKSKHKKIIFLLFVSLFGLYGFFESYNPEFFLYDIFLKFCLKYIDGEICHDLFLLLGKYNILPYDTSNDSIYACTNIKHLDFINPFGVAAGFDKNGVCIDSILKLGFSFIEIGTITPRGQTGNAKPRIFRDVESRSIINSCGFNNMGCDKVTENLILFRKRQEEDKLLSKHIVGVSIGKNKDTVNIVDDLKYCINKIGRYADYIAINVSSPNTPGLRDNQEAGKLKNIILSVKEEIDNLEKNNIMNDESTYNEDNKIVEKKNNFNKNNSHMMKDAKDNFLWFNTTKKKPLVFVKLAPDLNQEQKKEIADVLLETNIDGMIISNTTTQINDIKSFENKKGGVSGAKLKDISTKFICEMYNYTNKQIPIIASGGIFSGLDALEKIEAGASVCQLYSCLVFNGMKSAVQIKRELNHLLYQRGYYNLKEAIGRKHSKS
Sequence of E3 ubiquitin-protein ligase XIAP (Homo sapiens) (P98170 whole entry, looked up): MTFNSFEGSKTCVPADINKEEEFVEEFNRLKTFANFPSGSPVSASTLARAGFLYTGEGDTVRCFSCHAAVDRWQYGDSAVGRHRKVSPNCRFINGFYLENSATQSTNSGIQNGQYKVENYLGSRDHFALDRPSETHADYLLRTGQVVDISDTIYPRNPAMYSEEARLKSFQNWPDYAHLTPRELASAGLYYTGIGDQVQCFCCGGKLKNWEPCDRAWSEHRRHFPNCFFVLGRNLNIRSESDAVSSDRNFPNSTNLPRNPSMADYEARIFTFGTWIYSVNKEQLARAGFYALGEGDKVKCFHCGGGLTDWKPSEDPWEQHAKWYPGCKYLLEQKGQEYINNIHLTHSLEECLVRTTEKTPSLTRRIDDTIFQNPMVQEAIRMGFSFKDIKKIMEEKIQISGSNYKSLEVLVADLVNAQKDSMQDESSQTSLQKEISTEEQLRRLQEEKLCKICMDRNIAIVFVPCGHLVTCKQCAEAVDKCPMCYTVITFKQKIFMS
Sequence of Homeobox protein Hox-A13 (Mus musculus) (Q62424 whole entry, looked up): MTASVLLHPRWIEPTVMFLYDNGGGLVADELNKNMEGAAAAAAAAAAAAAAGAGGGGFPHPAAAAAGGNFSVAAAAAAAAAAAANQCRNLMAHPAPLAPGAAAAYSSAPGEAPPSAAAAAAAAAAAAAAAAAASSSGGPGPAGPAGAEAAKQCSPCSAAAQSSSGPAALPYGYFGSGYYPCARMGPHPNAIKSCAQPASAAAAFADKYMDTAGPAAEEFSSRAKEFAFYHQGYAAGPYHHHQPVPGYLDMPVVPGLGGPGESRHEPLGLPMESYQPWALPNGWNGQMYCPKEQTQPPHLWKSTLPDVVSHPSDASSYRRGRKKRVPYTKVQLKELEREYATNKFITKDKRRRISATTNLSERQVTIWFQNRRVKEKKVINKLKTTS

SMILES | z-score [1] | z-score [2] | z-score [3] | composite z-score [4] | z-score [5] | z-score [6] | z-score [7] | z-score [8] | z-score [9] | composite z-score [10] | composite z-score [11] | composite z-score [12] | z-score [13] | z-score [14] | z-score [15] | z-score [16]
COCCOC(=O)N1C(=O)[C@@]2(c3ccccc31)[C@H](C(=O)N1CCc3cc(OC)c(OC)cc3C1)[C@H]1C(=O)O[C@H](c3ccccc3)[C@H](c3ccccc3)N1[C@@H]2c1ccc(O)cc1 | 0.349 | 0.296 (inactive) | 0.173 (inactive) | -0.974 (inactive) | 2.16 (inactive) | 1.13 (inactive) | -0.157 (inactive) | 0.549 (inactive) | -0.111 | 0.116 | 1.58 (inactive) | 0.807 | -0.45 | -1.34 (inactive) | -0.437 (inactive) | -0.469 (inactive)
COCCOC(=O)N1C(=O)[C@@]2(c3cc(C#CC4=CCCCC4)ccc31)[C@H](c1ccc(OCCO)cc1)N1[C@H](c3ccccc3)[C@H](c3ccccc3)OC(=O)[C@H]1[C@@H]2C(=O)N1CCc2cc(OC)c(OC)cc2C1 | -0.248 | 0.683 (inactive) | -0.607 (inactive) | -0.0879 (inactive) | 2.68 (inactive) | 4.26 (inactive) | 0.118 (inactive) | 0.796 (inactive) | 0.474 | -0.0872 | 0.411 (inactive) | 0.64 | -2.06 | 3.66 (inactive) | -0.0561 (inactive) | -0.0158 (inactive)
CO[C@H]1O[C@H](CO)[C@@H](OC(=O)Nc2ccc(Oc3ccccc3)cc2)[C@H](OC(=O)Nc2ccc3c(c2)OCO3)[C@@H]1OC(=O)Nc1ccc2c(c1)OCO2 | -1.01 | 0.77 (inactive) | -0.949 (inactive) | 0.0357 (inactive) | 1.39 (inactive) | 2.65 (inactive) | 0.759 (inactive) | -0.0218 (inactive) | -0.793 | 0.222 | 0.23 (inactive) | 0.863 | -2.05 | -6.43 (inactive) | 0.126 (inactive) | 0.561 (inactive)
COc1cc(OC)c(C(O)C2C=CC3C(=O)NC(=O)C3N2Nc2ccccn2)cc1Br (centres undefined) | -0.455 | -0.991 (inactive) | -0.597 (inactive) | 0.412 (inactive) | 1.19 (inactive) | 0.666 (inactive) | -0.0857 (inactive) | -0.512 (inactive) | -0.195 | -0.0525 | 0.654 (inactive) | 0.448 | 0.776 | -1.28 (inactive) | -0.143 (inactive) | -0.266 (inactive)
O=C(CS)NCCCCCNC(=O)[C@H]1C[C@H]2C(=O)NCC(=O)N2[C@H]1c1cccc(OCCO)c1 | 0.942 | -0.191 (inactive) | 1.49 (inactive) | 0.258 (inactive) | -0.764 (inactive) | -0.39 (inactive) | 0.325 (inactive) | 0.261 (inactive) | 1.28 | 0.0174 | -0.109 (inactive) | 0.388 | 1.01 | -1.67 (inactive) | -0.56 (inactive) | -0.321 (inactive)
COCCOC(=O)N1C(=O)[C@@]2(c3cc(C#CC4(O)CCCCCC4)ccc31)[C@H](C(=O)Nc1nc3ccccc3s1)[C@H]1C(=O)O[C@H](c3ccccc3)[C@H](c3ccccc3)N1[C@@H]2c1ccccc1OCCO | 0.709 | 0.504 (inactive) | -1.15 (inactive) | -0.747 (inactive) | 0.249 (inactive) | 1.78 (inactive) | -0.632 (inactive) | 0.635 (inactive) | -0.435 | -0.0118 | 1.77 (inactive) | 0.748 | -1.43 | 2.95 (inactive) | 0.203 (inactive) | 0.693 (inactive)
COCCOC(=O)N1C(=O)[C@@]2(c3cc(C#Cc4ccc(OC)cc4)ccc31)[C@H](c1ccc(O)cc1)N1[C@H](c3ccccc3)[C@H](c3ccccc3)OC(=O)[C@H]1[C@@H]2C(=O)Nc1nc2ccccc2s1 | -0.719 | -0.442 (inactive) | -0.72 (inactive) | -0.455 (inactive) | 0.819 (inactive) | 0.363 (inactive) | -0.184 (inactive) | -0.0404 (inactive) | -0.61 | 0.0345 | 0.691 (inactive) | 0.641 | -0.0098 | -0.183 (inactive) | -0.233 (inactive) | -0.215 (inactive)
C[N+](C)(C)CCCC[C@@H]1NC(=O)[C@H]2C[C@@H](C(=O)NCCCCCCNC(=O)CS)[C@@H](c3ccc(O)cc3)N2C1=O | -0.935 | 0.123 (inactive) | -0.476 (inactive) | 0.0966 (inactive) | -0.0059 (inactive) | -0.0807 (inactive) | 0.0109 (inactive) | -0.643 (inactive) | -0.862 | -0.0272 | 0.945 (inactive) | -0.502 | 0.0331 | -2.68 (inactive) | -0.888 (inactive) | -0.233 (inactive)
C=C[C@H](C)[C@@H](OC(=O)Nc1ccc(SC)cc1)c1ccc(O)c2ccccc12 | -0.752 | -18.2 (active) | -3.78 (inactive) | -1.84 (inactive) | 0.908 (inactive) | -5.28 (inactive) | -0.33 (inactive) | -0.638 (inactive) | -3 | -0.258 | 0.68 (inactive) | 0.248 | -0.127 | -4.35 (inactive) | 1.16 (inactive) | 0.893 (inactive)
